The source of these data is PubChem BioAssay (Tox21).

The structures appear in SMILES notation. Results filed as inconclusive are left out. Active and inactive are the calls of the source. Calls come from the whole dose curve.
% is set by controls: 0 for no effect and ±100 for the full control effect; potency is the fitted concentration of half-maximal effect.

The assay is described as follows: qHTS assay to identify small molecule agonists of the NFkB signaling pathway - cell viability counter screen (AID 1159515). Note: nearly all actives have a fitted effect of over 55% in size. The settings on record: NFkB-bla ME-180 viability, CellTiter-Glo luminescence, 5 h; series mostly up to 61 µM; activity, negative = cytotoxic: at the top concentration. The text has this: National Center for Advancing Translational Sciences [NCATS]
NIH Chemical Genomics Center [NCGC]
U.S. Environmental Protection Agency [EPA]
National Institutes of Environmental Health Sciences [NIEHS]
National Toxicology Program [NTP]
U.S. Food and Drug Administration [FDA]
Transcription factors and their stimulated target gene expression play pivotal roles across many cellular processes including responses to environmental stimuli. Proper regulation of associated pathways is critical to maintain cell health and function. Constitutive activation of transcription factor pathways has been implicated in tumors as it may block cellular functions such as apoptosis and lead to invasion and metastasis. One important transcription factor that stimulates gene expression in response to cytokines, UV radiation, and other stimuli is nuclear factor-kappa B (NFkB). To measure activation of the NFkB pathway, the CellSensor NFkB-bla ME-180 cell line (Life Technologies, Carlsbad, CA) that stably expresses beta-lactamase reporter gene under the regulation of a NF-kB response element was used. This assay allows measurement of the NFkB pathway activity induced by compounds in a ME-180 cell line. This system quantitates NF-kB activity using a FRET-based assay system where beta-lactamase expression disrupts FRET, allowing for fluorescent measurement of activity. This cell line has been used to screen the Tox21 10K compound library and to identify compounds that induce the NFkB pathway activity. The cytotoxicity of the Tox21 compound library against the NFkB-bla ME-180 cell line was tested in parallel by measuring cell viability using the CellTiter-Glo assay in the same wells.
Tox21 Assay Protocol Summary:
NFkB-bla ME-180 cells were dispensed at 2,000 cells/6 uL of assay medium per well into black wall/clear-bottom 1536-well plates using a Multidrop Combi (ThermoFisher Scientific, Waltham, MA) dispenser. After the assay plates were incubated at 37 C and 5% CO2 for an overnight, 23 nL of compounds dissolved in DMSO, positive controls or DMSO only was transferred to the assay plate by a Pintool station (Kalypsys, San Diego, CA). The assay plates were incubated at 37 C and 5% CO2 for 5 hr. One uL of LiveBLAzer B/G FRET substrate (Life Technologies) was added using a Flying Reagent Dispenser (Aurora Discovery, San Diego, CA) and the plates were incubated at room temperature for 1.5 hr. Fluorescence intensity (405 nm excitation, 460 nm and 530 nm emissions) was measured using an Envision plate reader (PerkinElmer, Shelton, CT). For cytotoxicity, 3 ul/well of CellTiter-Glo reagent was added into the assay plates using an FRD. After 30 min incubation at room temperature, the luminescence intensity was measured using a ViewLux plate reader (PerkinElmer).
In general terms: qHTS replaces the single test concentration by a dilution series.
As for `O=S1(=O)OC(c2cc(Br)c(O)c(Br)c2)(c2cc(Br)c(O)c(Br)c2)c2ccccc21`, the Potency was 40 µM (active). For the molecule `N#CCC#N`, the “activity, negative = cytotoxic” value was 0.232% (inactive). Same read-out and setting: the result for `Cc1cc(=O)[nH]o1` reads -11.5% [at 78.8 µM] (inactive); that for `CC(O)(CS(=O)(=O)c1ccc(F)cc1)C(=O)Nc1ccc(C#N)c(C(F)(F)F)c1` (stereo not given), -24.1% (inactive). Regarding `COC(C)(C)CCC[C@H](C)C/C=C/C(C)=C/C(=O)OC(C)C`, the “activity, negative = cytotoxic” value was -8.64% (inactive). Same read-out and setting: the result for `CC1(C)[C@H](C=C(Cl)Cl)[C@@H]1C(=O)O[C@@H](C#N)c1cccc(Oc2ccccc2)c1` reads 0.776% (inactive); that for `COc1nn(C(=O)NS(=O)(=O)c2ccccc2OC(F)(F)F)c(=O)n1C`, 10.4% (inactive); that for `NCC(CC(=O)O)c1ccc(Cl)cc1` (stereo not given), 1.83% [at 0.628 µM] (inactive). With `CC(C)(C)c1cc([N+](=O)[O-])cc([N+](=O)[O-])c1O`, the “activity, negative = cytotoxic” value is 12.7% (inactive).

In the case of `CCN(C)N=O`, the “activity, negative = cytotoxic” value is -4.41% (inactive). Consider `Cc1c(F)c(F)c(COC(=O)C2C(/C=C(\Cl)C(F)(F)F)C2(C)C)c(F)c1F` (stereo not given), for which the “activity, negative = cytotoxic” value is -0.865% (inactive). On to `CCOC(=O)COc1cc(-c2nn(C)c(OC(F)F)c2Cl)c(F)cc1Cl`, for which the “activity, negative = cytotoxic” value was 2.47% (inactive). The same measure, in the same setting: in the case of `CCc1ccc(C(=O)NN(C(=O)c2cc(C)cc(C)c2)C(C)(C)C)cc1` it was -20.9% (inactive); in that of `O=S(=O)(Cl)c1ccccc1`, -1.92% [at 78.8 µM] (inactive). Take `c1ccc(C2CC2)c(OCC2=NCCN2)c1`: the “activity, negative = cytotoxic” value was 0.821% (inactive). The same measure, in the same setting: the result for `CC1Sc2c(C(=O)O)c(=O)c3cc(F)c(N4CCNCC4)cc3n21` (stereo not given) reads 8.08% (inactive); that for `COC(=O)C(C)N(C(=O)Cc1ccccc1)c1c(C)cccc1C` (stereo not given), -9.65% (inactive). Same read-out and setting: the result for `CN1C(=O)NC(=O)C(C)(C2=CCCCC2)C1=O` (stereo not given) reads 3.97% (inactive). Consider `IC(I)=C(I)I`, for which the Potency was 54.9 µM (active). Regarding `Sc1ccccc1Cl`, the “activity, negative = cytotoxic” value was 1% (inactive). Still for that read-out and setting: the result for `O=[N+]([O-])c1ccccc1CCl` reads 25.8% [at 78.8 µM] (inactive); that for `O=C(O)CC(Cl)C(=O)O` (stereo not given), 0.543% [at 78.8 µM] (inactive); that for `Nc1nc(=S)[nH][nH]1`, 6.68% (inactive). As for `CC(c1ccc(O)cc1)(c1ccc(O)cc1)c1ccc(O)cc1`, the “activity, negative = cytotoxic” value is -10.5% (inactive).

With `CN1C[C@H](CNC(=O)OCc2ccccc2)C[C@@H]2c3cccc4c3c(cn4C)C[C@H]21`, the “activity, negative = cytotoxic” value is -4.88% (inactive). The same measure, in the same setting: the result for `CO/C=C(/C(=O)OC)c1ccccc1COc1cccc(C(F)(F)F)n1` reads -12.2% (inactive); that for `CCOP(=O)(OCC)O/C(=C/Cl)c1ccc(Cl)cc1Cl`, -9.39% (inactive). Turning to `COC(=O)C(Br)CBr` (stereo not given), the “activity, negative = cytotoxic” value is -11% (inactive). Take `Brc1ccccc1`: the “activity, negative = cytotoxic” value is 15.6% (inactive). On the same count and under the same terms, the result for `C/C=C/C=O` reads -7.71% (inactive); that for `O=C(OC1CCCCC1)c1ccccc1C(=O)OC1CCCCC1`, -17.8% [at 78.8 µM] (inactive). Same read-out and setting: in the case of `O=C(O)COc1ccc(Cl)cc1` it was 11.9% (inactive); in that of `COc1cc(Cl)c(OC)cc1Cl`, 1% (inactive).

Take `CNC(C)Cc1ccccc1OC` (stereo not given): the “activity, negative = cytotoxic” value is 2.35% (inactive). On the same count and under the same terms, in the case of `Clc1cc(C(Cl)(Cl)Cl)cnc1Cl` it was -0.475% (inactive). Still for that read-out and setting: the result for `Cn1sc(Cl)cc1=O` reads 1.35% (inactive); that for `C[C@H]1CNCCc2ccc(Cl)cc21`, -13.8% (inactive).

With `CCOc1ccc(C(C)(C)COCc2cccc(Oc3ccccc3)c2)cc1`, the “activity, negative = cytotoxic” value was 7.5% (inactive). With `O=S1OC[C@@H]2[C@H](CO1)[C@]1(Cl)C(Cl)=C(Cl)[C@@]2(Cl)C1(Cl)Cl` (stereo not given in full), the “activity, negative = cytotoxic” value is -7.9% (inactive). On the same count and under the same terms, in the case of `NS(=O)(=O)C(F)(F)C(F)(F)C(F)(F)C(F)(F)C(F)(F)C(F)(F)C(F)(F)C(F)(F)F` it was -2.84% (inactive).
